Laboratory results from PubChem BioAssay.
The source made the active and inactive calls. Rule as the data show it, unless noted: active = inhibition above about 44%; inactive = the rest.

How the values were obtained:
[1] = target: Nuclear receptor coactivator 1 (Homo sapiens) (UniProt Q15788); experiment: NCOA1 GAL4-fusion reporter inhibition – cell-based, luminescence, quadruplicate, confirmation (AID 588820;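 active = mean inhibition above 46.68%, the untreated control wells mean plus 3 SD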;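 also: 0% = DMSO wells and 100% = gossypol 36 µM treated wells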); settings: HEK293 GAL4-SRC1 luciferase reporter, at 3.6 µM, active compounds read high
Chain of Nuclear receptor coactivator 1 (Homo sapiens) (Q15788 whole entry, looked up, the tested form may be a part): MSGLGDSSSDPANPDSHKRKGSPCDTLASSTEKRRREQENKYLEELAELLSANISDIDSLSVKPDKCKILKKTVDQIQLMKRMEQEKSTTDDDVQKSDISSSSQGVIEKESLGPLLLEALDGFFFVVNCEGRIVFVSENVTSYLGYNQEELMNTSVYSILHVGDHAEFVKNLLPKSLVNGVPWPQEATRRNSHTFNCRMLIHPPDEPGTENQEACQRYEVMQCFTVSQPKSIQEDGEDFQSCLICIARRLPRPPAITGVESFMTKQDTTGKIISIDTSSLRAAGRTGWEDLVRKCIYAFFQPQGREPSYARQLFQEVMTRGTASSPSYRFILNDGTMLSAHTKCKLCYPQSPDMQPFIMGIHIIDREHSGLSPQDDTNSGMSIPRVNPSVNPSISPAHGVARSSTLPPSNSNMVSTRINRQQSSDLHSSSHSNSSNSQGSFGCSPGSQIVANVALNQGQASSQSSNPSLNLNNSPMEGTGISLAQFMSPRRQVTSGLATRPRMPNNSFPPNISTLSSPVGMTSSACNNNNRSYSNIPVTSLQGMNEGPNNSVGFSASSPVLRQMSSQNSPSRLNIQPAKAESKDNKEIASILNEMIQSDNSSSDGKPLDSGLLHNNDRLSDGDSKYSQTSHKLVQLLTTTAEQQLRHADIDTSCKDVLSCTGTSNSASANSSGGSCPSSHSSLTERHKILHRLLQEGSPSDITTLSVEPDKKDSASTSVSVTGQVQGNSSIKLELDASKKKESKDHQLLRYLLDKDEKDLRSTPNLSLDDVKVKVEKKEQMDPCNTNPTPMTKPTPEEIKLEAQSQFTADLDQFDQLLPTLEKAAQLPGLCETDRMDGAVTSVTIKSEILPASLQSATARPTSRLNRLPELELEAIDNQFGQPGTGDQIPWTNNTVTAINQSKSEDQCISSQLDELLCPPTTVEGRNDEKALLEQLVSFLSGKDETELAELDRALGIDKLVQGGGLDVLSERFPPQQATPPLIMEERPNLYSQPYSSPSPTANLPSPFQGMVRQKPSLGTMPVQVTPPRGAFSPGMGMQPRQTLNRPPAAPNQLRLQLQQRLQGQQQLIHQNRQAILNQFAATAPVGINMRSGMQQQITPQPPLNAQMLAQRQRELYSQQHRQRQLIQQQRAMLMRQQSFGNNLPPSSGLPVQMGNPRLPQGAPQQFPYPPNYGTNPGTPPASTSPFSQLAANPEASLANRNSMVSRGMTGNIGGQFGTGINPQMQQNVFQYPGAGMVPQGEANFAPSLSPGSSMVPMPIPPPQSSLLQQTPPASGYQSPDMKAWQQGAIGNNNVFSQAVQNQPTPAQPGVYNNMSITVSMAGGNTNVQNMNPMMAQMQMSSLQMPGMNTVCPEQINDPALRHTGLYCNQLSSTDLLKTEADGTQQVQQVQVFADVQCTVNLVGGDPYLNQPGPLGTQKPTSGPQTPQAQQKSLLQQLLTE

[2] = repression of VP16-driven luciferase reporter – cell-based, luminescence, high throughput, counter-screen for SRC1 inhibitor project (AID 588824; in the data active = inhibition above about 25%); settings: cell-based VP16 transactivation luciferase luminescence; at 3.6 µM; active compounds read high
[3] = StAR promoter reporter inhibitors, counter-screen for LRH-1 inverse agonist project, cell-based, luminescence, high throughput (AID 651611; in the data active = inhibition above about 28%); settings: StAR promoter luciferase reporter counterscreen, at 3.6 µM, active compounds read high
[4] = target: Nuclear receptor subfamily 5 group A member 2 (Homo sapiens) (UniProt O00482); experiment: NR5A2 activity suppression in reporter cells – cell-based, luminescence, confirmation (AID 651613; in the data active = inhibition above about 42%;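 also: HEK293T cells co-transfected with LRH-1 and StAR promoter luciferase reporter; 0% = vehicle wells and 100% = parental cells lacking receptor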); settings: cell-based LRH-1 luciferase reporter, inverse agonism; at 3.6 µM; active compounds read high
Chain of Nuclear receptor subfamily 5 group A member 2 (Homo sapiens) (O00482 whole entry, looked up): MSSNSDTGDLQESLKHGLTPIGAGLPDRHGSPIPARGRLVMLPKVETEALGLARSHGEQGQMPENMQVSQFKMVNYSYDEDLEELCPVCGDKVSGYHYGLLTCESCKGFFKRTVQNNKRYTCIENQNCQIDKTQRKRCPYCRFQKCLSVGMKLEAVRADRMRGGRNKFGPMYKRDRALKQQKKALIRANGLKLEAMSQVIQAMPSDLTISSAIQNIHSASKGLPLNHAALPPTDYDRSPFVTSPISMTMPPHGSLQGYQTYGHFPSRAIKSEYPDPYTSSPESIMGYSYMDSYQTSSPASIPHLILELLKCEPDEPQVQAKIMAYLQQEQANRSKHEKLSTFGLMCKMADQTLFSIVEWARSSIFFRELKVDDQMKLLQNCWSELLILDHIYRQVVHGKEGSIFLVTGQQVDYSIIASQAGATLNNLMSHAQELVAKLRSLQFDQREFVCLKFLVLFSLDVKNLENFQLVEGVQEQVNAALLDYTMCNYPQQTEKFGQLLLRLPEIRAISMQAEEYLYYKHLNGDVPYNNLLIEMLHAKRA

[5] = target: Steroidogenic factor 1 (Homo sapiens) (UniProt Q13285); experiment: inverse agonism at SF1 nuclear receptor – cell-based, luminescence, high throughput, counter-screen for LRH-1 inverse agonist project (AID 651614); settings: cell-based SF1 luciferase reporter, at 3.6 µM, active compounds read high;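 also: cells cotransfected with StAR promoter reporter and SF1 expression vector; 0% = vehicle on cells with receptor and 100% = vehicle on cells lacking receptor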
Chain of Steroidogenic factor 1 (Homo sapiens) (Q13285 whole entry, looked up, the tested form may be a part): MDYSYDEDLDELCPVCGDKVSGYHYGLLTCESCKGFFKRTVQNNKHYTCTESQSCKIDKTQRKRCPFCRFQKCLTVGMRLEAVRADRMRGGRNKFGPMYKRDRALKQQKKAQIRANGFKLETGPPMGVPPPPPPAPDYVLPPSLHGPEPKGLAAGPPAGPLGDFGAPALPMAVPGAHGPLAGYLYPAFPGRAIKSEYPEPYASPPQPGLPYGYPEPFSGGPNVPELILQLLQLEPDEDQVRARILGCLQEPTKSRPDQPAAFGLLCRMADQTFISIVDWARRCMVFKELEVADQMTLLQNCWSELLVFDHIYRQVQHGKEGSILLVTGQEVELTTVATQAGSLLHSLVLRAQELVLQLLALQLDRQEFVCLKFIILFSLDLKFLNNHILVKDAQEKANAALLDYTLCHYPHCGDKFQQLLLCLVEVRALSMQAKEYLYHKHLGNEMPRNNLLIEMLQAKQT

[6] = compounds suppressing VP16-driven luciferase signal – cell-based, luminescence, high throughput, counter-screen for LRH-1 inverse agonist project (AID 651615; in the data active = inhibition above about 33%); settings: Gal4-VP16 luciferase reporter cells, at 3.6 µM, active compounds read high

Measured: inhibition

CC(=O)Nc1ccccc1OCC(=O)c1cc(C)n(Cc2cccs2)c1C
active: [2] 39.3% | [3] 28.7% | [5] 47.4% | [6] 39.6%
inactive: [1] -59.8% | [4] 21.5%

CN(C(=O)c1cccc(NC(=O)Cc2ccc(NC(=O)C3CCCN(C(=O)CCc4ccccc4)C3)cc2)c1)C1CCCCC1 (stereo not given)
inactive: [1] 6.53% | [3] 24.3%
active: [2] 28% | [4] 49.4% | [5] 48.5% | [6] 45.2%

CCN(CC)CCn1nc2c3c(cccc3c1=O)-c1ccccc1-2
active: [2] 54.7% | [3] 54.2% | [4] 84.5% | [5] 80.1% | [6] 79.5%
inactive: [1] 28.6%

Cc1cccc(-n2c(CNC(=O)c3ccccc3)nnc2SCC(=O)Nc2nccs2)c1
inactive: [1] -8.14% | [2] 4.71% | [3] 10.2% | [4] 10.1% | [5] 17.1% | [6] 3.06%

CCN(CC(=O)Nc1ccc(NC(C)=O)cc1)C(=O)C1(c2ccc(Cl)cc2)CCC1
inactive: [1] 16.1% | [2] 9.61% | [3] -2.92% | [4] 40.1% | [5] 27.4% | [6] 11.8%
